From PubChem BioAssay AID1159580 (chemical genetic matrix, 2015)
The whole screen tested about 5,500 compounds, of which about 2,000 (36%) were called active. About 18% were inconclusive and are not listed. Rule as the data show it: active = normalized growth mostly below about 0.91 (no sharp cut-off); inconclusive = no clear call, values can overlap the other calls; inactive = mostly above about 0.92. Some of the results follow.

Assay: chemical genetic growth profiling, strain panel (AID 1159580);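 also: tested at 20 µM; growth read once vehicle control cultures reached saturation at 30 °C; 1 = growth at the plate median or of vehicle wells; lower values mean less growth of the strain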
Details: growth OD

Measured: normalized growth

CSCCC(NC=O)C(=O)NC(C)C(=O)O (stereo not given)
inactive: S. cerevisiae deletion strains, locus YBR021W, strain FUR4, active compounds read low 0.982 | S. cerevisiae deletion strains, locus YBR229C, strain ROT2, active compounds read low 0.989 | S. cerevisiae deletion strains, locus YCL029C, strain bik1, active compounds read low 0.983 | S. cerevisiae deletion strains, locus YDL035C, strain GPR1, active compounds read low 1.01 | S. cerevisiae deletion strains, locus YDL074C, strain BRE1, active compounds read low 1.02 | S. cerevisiae deletion strains, locus YDL101C, strain DUN1, active compounds read low 0.998 | S. cerevisiae deletion strains, locus YDL134C, strain PPH21, active compounds read low 0.989 | S. cerevisiae deletion strains, locus YDL185W, strain tfp1, active compounds read low 0.977 | S. cerevisiae deletion strains, locus YDL192W, strain arf1, active compounds read low 0.972 | S. cerevisiae deletion strains, locus YDR101C, strain arx1, active compounds read low 0.983 | S. cerevisiae deletion strains, locus YDR162C, strain NBP2, active compounds read low 0.997 | S. cerevisiae deletion strains, locus YDR318W, strain mcm21, active compounds read low 0.988 | S. cerevisiae deletion strains, locus YDR388W, active compounds read low 0.985 | S. cerevisiae deletion strains, locus YDR502C, strain sam2, active compounds read low 0.992 | S. cerevisiae deletion strains, locus YEL061C, strain CIN8, active compounds read low 0.995 | S. cerevisiae deletion strains, locus YER110C, active compounds read low 0.976 | S. cerevisiae deletion strains, locus YER155C, strain BEM2, active compounds read low 0.993 | S. cerevisiae deletion strains, locus YER167W, strain BCK2, active compounds read low 0.988 | S. cerevisiae deletion strains, locus YGL078C, strain dbp3, active compounds read low 0.978 | S. cerevisiae deletion strains, locus YGL086W, strain mad1, active compounds read low 0.996 | S. cerevisiae deletion strains, locus YGL248W, strain PDE1, active compounds read low 1.01 | S. cerevisiae deletion strains, locus YGR078C, strain PAC10, active compounds read low 1.03 | S. cerevisiae deletion strains, locus YGR135W, strain pre9, active compounds read low 0.984 | S. cerevisiae deletion strains, locus YGR229C, strain SMI1, active compounds read low 0.995 | S. cerevisiae deletion strains, locus YGR252W, strain gcn5, active compounds read low 0.972 | S. cerevisiae deletion strains, locus YHR030C, strain SLT2, active compounds read low 0.989 | S. cerevisiae deletion strains, locus YHR079C, strain IRE1 (second series), active compounds read low 0.988 | S. cerevisiae deletion strains, locus YHR094C, strain hxt1, active compounds read low 0.978 | S. cerevisiae deletion strains, locus YHR129C, strain ARP1, active compounds read low 0.996 | S. cerevisiae deletion strains, locus YHR200W, strain rpn10, active compounds read low 0.987 | S. cerevisiae deletion strains, locus YIL066C, strain RNR3, active compounds read low 1 | S. cerevisiae deletion strains, locus YIL073C, strain SPO22, active compounds read low 0.943 | S. cerevisiae deletion strains, locus YIL125W, strain kgd1, active compounds read low 0.987 | S. cerevisiae deletion strains, locus YIR030C, strain dcg1, active compounds read low 0.983 | S. cerevisiae deletion strains, locus YJL095W, strain BCK1, active compounds read low 1.04 | S. cerevisiae deletion strains, locus YJL134W, strain LCB3, active compounds read low 0.991 | S. cerevisiae deletion strains, locus YJL168C, strain set2, active compounds read low 0.985 | S. cerevisiae deletion strains, locus YJL187C, strain SWE1 (second series), active compounds read low 1.01 | S. cerevisiae deletion strains, locus YJR043C, strain POL32, active compounds read low 1.02 | S. cerevisiae deletion strains, locus YJR075W, strain HOC1, active compounds read low 1.01 | S. cerevisiae deletion strains, locus YKL009W, strain mrt4, active compounds read low 0.974 | S. cerevisiae deletion strains, locus YKL068W, active compounds read low 0.986 | S. cerevisiae deletion strains, locus YKL085W, strain MDH1 (second series), active compounds read low 1.01 | S. cerevisiae deletion strains, locus YKL085W, strain MDH1, active compounds read low 1.01 | S. cerevisiae deletion strains, locus YKL190W, strain CNB1, active compounds read low 1 | S. cerevisiae deletion strains, locus YKR001C, strain vps1, active compounds read low 0.988 | S. cerevisiae deletion strains, locus YLR039C, strain RIC1, active compounds read low 1.01 | S. cerevisiae deletion strains, locus YLR058C, strain SHM2, active compounds read low 0.996 | S. cerevisiae deletion strains, locus YLR102C, strain apc9, active compounds read low 0.98 | S. cerevisiae deletion strains, locus YLR262C, strain YPT6, active compounds read low 1.04 | S. cerevisiae deletion strains, locus YLR268W, strain sec22, active compounds read low 0.987 | S. cerevisiae deletion strains, locus YLR330W, strain CHS5, active compounds read low 0.99 | S. cerevisiae deletion strains, locus YLR342W, strain FKS1 (second series), active compounds read low 0.987 | S. cerevisiae deletion strains, locus YLR371W, strain rom2, active compounds read low 0.972 | S. cerevisiae deletion strains, locus YLR418C, strain cdc73, active compounds read low 0.994 | S. cerevisiae deletion strains, locus YML016C, strain PPZ1, active compounds read low 0.993 | S. cerevisiae deletion strains, locus YML032C, strain rad52, active compounds read low 0.987 | S. cerevisiae deletion strains, locus YML124C, strain tub3, active compounds read low 0.981 | S. cerevisiae deletion strains, locus YMR078C, strain ctf18, active compounds read low 0.984 | S. cerevisiae deletion strains, locus YMR223W, strain ubp8, active compounds read low 0.986 | S. cerevisiae deletion strains, locus YMR263W, strain SAP30, active compounds read low 1.01 | S. cerevisiae deletion strains, locus YMR307W, strain GAS1, active compounds read low 0.872 | S. cerevisiae deletion strains, locus YNL067W, strain RPL9B, active compounds read low 1.03 | S. cerevisiae deletion strains, locus YNL153C, strain GIM3, active compounds read low 1.04 | S. cerevisiae deletion strains, locus YNL233W, strain BNI4, active compounds read low 1.01 | S. cerevisiae deletion strains, locus YNL250W, strain rad50, active compounds read low 0.983 | S. cerevisiae deletion strains, locus YNL271C, strain bni1, active compounds read low 0.968 | S. cerevisiae deletion strains, locus YNL298W, strain CLA4, active compounds read low 0.99 | S. cerevisiae deletion strains, locus YNL307C, strain MCK1, active compounds read low 0.989 | S. cerevisiae deletion strains, locus YNR052C, strain pop2, active compounds read low 0.983 | S. cerevisiae deletion strains, locus YOL006C, strain TOP1, active compounds read low 1.05 | S. cerevisiae deletion strains, locus YOL012C, strain htz1 1.02 | S. cerevisiae deletion strains, locus YOL147C, strain pex11, active compounds read low 0.983 | S. cerevisiae deletion strains, locus YOR061W, strain CKA2, active compounds read low 0.993 | S. cerevisiae deletion strains, locus YOR069W, strain VPS5, active compounds read low 0.983 | S. cerevisiae deletion strains, locus YOR136W, strain idh2, active compounds read low 0.995 | S. cerevisiae deletion strains, locus YOR144C, strain elg1, active compounds read low 0.984 | S. cerevisiae deletion strains, locus YOR184W, strain ser1, active compounds read low 0.995 | S. cerevisiae deletion strains, locus YOR316C, strain cot1, active compounds read low 0.972 | S. cerevisiae deletion strains, locus YPR119W, strain clb2, active compounds read low 0.991 | S. cerevisiae deletion strains, locus YPR141C, strain kar3, active compounds read low 0.978 | S. cerevisiae deletion strains, locus YPR163C, strain tif3, active compounds read low 0.988 | S. cerevisiae deletion strains, locus YPR167C, strain met16, active compounds read low 0.978 | S. cerevisiae deletion strains, strain wtn01, active compounds read low 0.992 | S. cerevisiae strains, strain wild type, active compounds read low 0.996
